EphB4 antag = EphB4-ephrin-B2 interaction antagonism | EphB4 LBD / TNYL-RAW-Alexa532 peptide, fluorescence polarization | P54760 | inhibition, % at 7 µM | 97,000 tested, 0.15% active;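 active means inhibition above the screen-wide mean inhibition plus 3 SD, cut at about 15% in these data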;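 further: 0% = DMSO wells and 100% = excess unlabeled TNYL-RAW peptide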
CYP2C9 inh = inhibitors of human CYP2C9. P11712. CYP2C9 Supersomes, luciferin-H conversion, luminescence. inhibition, % at 5 µM. 96,000 tested, 20% active. AID 777;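 active means blocking of liver enzyme CYP2C9 beyond about 50% at 5 µM, limit read from the data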
CYP2C19 activ = increases human CYP2C19 enzyme activity; recombinant CYP2C19, luciferin-H EGE luminescence; active compounds read high; 0 = fully inhibited enzyme, 1 = untreated enzyme; activation factor at 5 µM; 96,000 tested, under 10 active;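 active means activation factor of at least 2 at 5 µM in the primary screen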;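 further: 0 = wells with 2.5 mM tranylcypromine and 1 = vehicle-only wells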
Target sequence (P33261 whole entry, looked up): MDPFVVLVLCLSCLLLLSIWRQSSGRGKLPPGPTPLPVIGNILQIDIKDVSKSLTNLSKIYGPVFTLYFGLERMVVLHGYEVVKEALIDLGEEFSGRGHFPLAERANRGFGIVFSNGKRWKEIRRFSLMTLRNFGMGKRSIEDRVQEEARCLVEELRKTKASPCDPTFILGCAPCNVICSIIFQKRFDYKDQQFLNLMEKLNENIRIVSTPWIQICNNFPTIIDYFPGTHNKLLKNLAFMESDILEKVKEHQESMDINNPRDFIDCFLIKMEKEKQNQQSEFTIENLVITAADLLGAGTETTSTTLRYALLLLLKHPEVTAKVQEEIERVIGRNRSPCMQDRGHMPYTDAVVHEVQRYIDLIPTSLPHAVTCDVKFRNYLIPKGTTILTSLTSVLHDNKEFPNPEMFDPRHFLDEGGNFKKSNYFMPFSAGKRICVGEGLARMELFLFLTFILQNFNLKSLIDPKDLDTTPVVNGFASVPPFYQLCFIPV
CYP2C9 act = increases human cytochrome P450 2C9 activity | 96,000 tested, 1.4% active | activation factor at 5 µM | recombinant CYP2C9, luciferin-H conversion, luminescence; active compounds read high; factor 1 = untreated enzyme, 0 = blocked | AID 1024;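 active means activation factor of 2 or more for CYP2C9 at a 5 µM dose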;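 further: 0 = sulfaphenazole-blocked wells and 1 = vehicle-only wells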
CYP2C19 inh = inhibitors of human CYP2C19 | CYP2C19 Supersomes, luciferin-H EGE luminescence, 30 min | inhibition, % at 5 µM | 96,000 tested, 21% active | AID 778;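 active means CYP2C19 inhibition above a set limit at 5 µM in the primary screen, cut at about 50% in these data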;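 further: plate controls were negative control wells for no effect and 2.5 mM tranylcypromine positive control for full effect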
* hit, by the source's call; / = not tested or not shown. Most compounds without a hit are left out; they make up all but 27% or so of the library.

SMILES	EphB4 antag	CYP2C9 inh	CYP2C19 activ	CYP2C9 act	CYP2C19 inh
CN(CC(=O)NCc1ccc(Cl)cc1)S(=O)(=O)c1cccc2nsnc12	-1.2	20.1	0.2	0.8	81.8*
O=C(Nc1ccnc(-c2cccnc2)n1)c1ccccc1Cl	3.8	25.0	0.8	0.8	24.1
COc1ccc(-c2c(C#N)c(SCC(=O)Nc3ccccc3)nc3c2CCCC3)cc1	0.6	/	/	/	/
C=CCn1c(SCc2cccnc2)nnc1-c1ccncc1	-1.9	3.6	0.8	1	23.1
COc1ccc(C2CC(c3ccc(Cl)cc3)Nc3nc(NC(=O)c4ccco4)nn32)cc1 (configuration not stated)	2.6	/	/	/	/
Cc1nc(SCC(=O)NC(C)c2ccccc2)c2oc3ccccc3c2n1 (configuration not stated)	0.0	80.5*	0.4	0.2	64.2*
CCSC1=C(C#N)C(c2cccc(OC)c2)CC(=O)N1 (configuration not stated)	2.8	5.1	0.8	0.9	22.7
CC1(C)CC2CC(C)(CN2CC(=O)C(C#N)c2ccccc2)C1 (configuration not stated)	0.9	1.7	0.2	1	79.8*
CCOc1ccc(NC(=O)CSc2nnc(-c3ccco3)n2C)cc1	/	11.6	1	0.9	3.0
Clc1ccc2nc(N3CCN(c4ccccc4)CC3)sc2c1	-4.5	/	/	/	/
COc1ccccc1Nc1nc(C)cc(C)c1C(N)=O	1.9	-8.7	1.1	1.1	-5.1
COc1ccccc1N=C1SC(C(=O)Nc2ccc(F)cc2)CC(=O)N1C (configuration not stated)	4.6	/	/	/	/
O=C(CSc1nnc(COc2ccc(Cl)cc2)n1Cc1ccco1)c1ccccc1F	4.8	17.0	1	0.8	3.5
CC(C)(C)c1csc(N(CCC#N)CCC#N)n1	4.0	56.1*	0.5	0.4	54.1*
CCC(CO)n1c(SCc2cc(=O)oc3cc(C)ccc23)nc2ccccc2c1=O (configuration not stated)	-3.0	98.1*	0	0	96.9*
Cc1ccc(OCc2nc(C#N)c(NCCCn3ccnc3)o2)cc1	2.0	90.7*	0	0.1	99.1*
CCN1CCCC1CNC(=O)C(=O)Nc1ccc(OC)cc1 (configuration not stated)	8.0	-9.2	1.1	1.1	-11.4
Cc1ccc(Oc2c(C=O)c3ccccc3n2C)cc1	11.1	-3.0	0.3	1	67.8*
COc1ccc(CCN2C(=O)C(Oc3ccccc3C)C2c2ccc3c(c2)OCO3)cc1OC (configuration not stated)	1.1	59.7*	0.3	0.4	65.7*
O=C(COC(=O)CNS(=O)(=O)/C=C/c1ccccc1)NC1CCS(=O)(=O)C1 (configuration not stated)	-0.3	11.1	0.8	0.9	20.8
CC(=O)N1c2ccccc2C(C)CC12CCCCC2 (configuration not stated)	2.5	/	/	/	/
O=C(Nc1ccc(S(=O)(=O)N2CCCC2)cc1)c1cccnc1	-4.2	70.8*	0.7	0.3	25.9
O=c1cc(CNC2CCCCC2)c2ccccc2[nH]1	1.9	-2.3	0.9	1	6.5
O=C(Cn1sc2ccccc2c1=O)NC12CC3CC(CC(C3)C1)C2	2.5	90.3*	0.6	0.1	39.0
Cc1occc1C(=O)NCCc1cccc(Cl)c1	-1.1	63.6*	0.1	0.4	91.6*
SMILES	EphB4 antag	CYP2C9 inh	CYP2C19 activ	CYP2C9 act	CYP2C19 inh
CCCN1Cc2cccc(C(=O)NCc3ccc4c(c3)OCO4)c2C1=O	/	38.0	0.8	0.6	18.2
O=C(CNC(=O)c1ccc(Cl)cc1)NCCCn1ccnc1	2.1	79.4*	0.1	0.2	85.2*
O=C(c1cccc(F)c1)n1nnc2ccccc21	0.1	-8.9	1	1.1	-4.5
Cc1ccc(OCCOCCn2ccnc2)c(Br)c1	8.7	87.3*	0	0.1	99.0*
COc1ccc2c(c1OC)C(=O)NC(C)=C(C(=O)OC(C)(C)C)C2O (configuration not stated)	-0.6	55.5*	0.2	0.4	80.9*
Cn1ccnc1SCC(=O)c1cccc(Br)c1	3.4	17.1	0.1	0.8	85.5*
CC(C)(C)c1ccccc1OCCOCCSc1ncccn1	-4.4	-17.5	1.4	1.2	-35.3
CCOC(=O)CCN(Cc1cccs1)S(=O)(=O)c1ccc(F)cc1	-5.6	36.3	0.2	0.6	75.3*
COc1ccc(S(=O)(=O)N(C)CC(=O)NC2CCCCC2)cc1Cl	2.5	-141.2	0.5	2.4*	52.9*
CCOc1cccc(NC(=O)C2CC(=O)N(C)C(=Nc3ccccc3)S2)c1 (configuration not stated)	-4.9	73.7*	0.7	0.3	25.9
O=C(CCCCCN1C(=O)c2ccccc2C1=O)Nc1ccc2c(c1)OCCO2	-9.5	75.9*	0.3	0.2	71.2*
COc1ccc(OC)c(C(=O)CSc2nnc(-c3cccs3)n2C)c1	3.8	31.9	0	0.7	97.3*
CCC(CC)NCc1ccc(OC)cc1OC	-4.1	-11.7	1.2	1.1	-15.1
O=C(CCSc1nnc(-c2ccncc2)o1)Nc1ccccc1Cl	-0.8	61.3*	0.1	0.4	86.8*
CCCCOc1ccc(C2(C)CC(=O)NC2=O)cc1 (configuration not stated)	/	15.4	0.5	0.8	50.6*
CN(C)CCCNCCCNC(=O)/C(=N\O)c1ccccn1	6.2	/	/	/	/
Cc1cc(C)nc(N(C#N)S(=O)(=O)c2ccccc2)n1	-11.6	37.5	0.8	0.6	19.7
COc1ccc(/C=N/OCC(=O)N2CC3(C)CC2CC(C)(C)C3)cc1OC (configuration not stated)	-0.6	4.3	0.7	1	30.9
Cc1ccc(S(=O)(=O)N2CCN(CC(=O)NC3CCCc4ccccc43)CC2)cc1C (configuration not stated)	6.7	-12.1	0.3	1.1	69.9*
c1nc(NCC2(N3CCOCC3)CCCCC2)c2ccsc2n1	0.8	/	/	/	/
O=C(COc1ccc(Cl)cc1)Nc1ccccc1N1CCOCC1	-7.3	-19.3	0.7	1.2	25.5
Cc1ccc2c(c1)Sc1ccccc1CC2=O	4.3	-1.3	0.9	1	9.3
O=C(CN1CCCC1)Nc1ccc(NC(=O)Nc2ccccc2)cc1	-3.5	-11.6	1.1	1.1	-13.5
Cc1ccc(NC2c3ccccc3C(=O)N2CCN2CCOCC2)cc1 (configuration not stated)	6.8	27.1	0.2	0.7	81.5*
Nc1ccc(C(=O)Nc2ccc3nc(-c4cccnc4)[nH]c3c2)cc1	-0.1	11.4	0.9	0.9	6.5
CCc1nnc(NC(=O)CN2CCN(c3ccc(Cl)cc3)CC2)s1	-2.8	/	/	/	/
Cc1ccc(OCCn2c(CCCO)nc3ccccc32)cc1	1.8	28.5	0.4	0.7	58.6*
CC(/C=C/c1ccco1)=N\NC(=O)c1cc(C)[nH]n1	1.4	15.6	0.9	0.8	8.3

Compound activity: PubChem, several laboratories
